Data published in PubChem BioAssay (NCI).
About 83,000 compounds went through this panel and 20% of them were active in at least one assay; those are over-represented in the sample as a whole.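 Results are percent growth after 48 hours of single-concentration exposure. 100 means growth as in untreated cells, lower positive values show inhibition; negative values down to -100 show cell death.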 Unmarked numbers belong to inactive results. The source made the active and inactive calls. How the source made its calls: active means growth percent below 10; inactive means the rest.

Legend:
Assay in all cases: NCI-60 one-dose screen, 48 h (100 = growth as untreated, 0 = no growth, -100 = all killed)
SR leukemia = conditions: 10 µM unless noted
RPMI-8226 leukemia = conditions: 10 µM
OVCAR-8 ovarian = conditions: 10 µM unless noted
OVCAR-5 ovarian = conditions: 10 µM unless noted
OVCAR-4 ovarian = conditions: 10 µM unless noted
IGROV1 ovarian = conditions: 10 µM unless noted
OVCAR-3 ovarian = conditions: 10 µM unless noted
HS 578T breast = conditions: 10 µM unless noted
NCI/ADR-RES ovarian = conditions: 10 µM unless noted
BT-549 breast = conditions: 10 µM unless noted
MDA-MB-435 melanoma = conditions: 10 µM unless noted
SW-620 colon = conditions: 10 µM unless noted
MCF7 breast = conditions: 10 µM unless noted
HCT-116 colon = conditions: 10 µM unless noted
HCC-2998 colon = conditions: 10 µM unless noted
KM12 colon = conditions: 10 µM unless noted
T-47D breast = conditions: 10 µM
SK-OV-3 ovarian = conditions: 10 µM

SMILES	growth (SR leukemia)	growth (RPMI-8226 leukemia)	growth (OVCAR-8 ovarian)	growth (OVCAR-5 ovarian)	growth (OVCAR-4 ovarian)	growth (IGROV1 ovarian)	growth (OVCAR-3 ovarian)	growth (HS 578T breast)	growth (NCI/ADR-RES ovarian)	growth (BT-549 breast)	growth (MDA-MB-435 melanoma)	growth (SW-620 colon)	growth (MCF7 breast)	growth (HCT-116 colon)	growth (HCC-2998 colon)	growth (KM12 colon)	growth (T-47D breast)	growth (SK-OV-3 ovarian)
COc1ccc(/C=N/OCC(O)CNCc2ccccc2)cc1OC1CCCC1 (stereo not given)	87%	98.3%	104%	101%	91.2%	95.7%	104%	111%	104%	90.9%	99.4%	103%	93.9%	95.2%	110%	104%		
COC(=O)/C=C1/CCC2C3CCC4=CC(=O)C(Br)CC4(C)C3C(=O)CC12C (stereo not given)	33%	61.1%	63.1%	112%	67.8%	25.1%	89.5%	86.7%	81.7%	95.9%	76.3%	69.2%	42.3%	47.9%	62.1%	81.1%	54.8%	
ONc1nc(NO)c2[nH]cnc2n1	21.3%	45.1%	58.3%	89.5%	84.7%	86.9%	87.8%	108%	74.7%	77.4%	75.7%	55%	90.2%	46.8%	121%	110%	53.5%	
CCCCCCCC/C=C\CCCCCCCCOc1cccc(CC(=O)NCC[N+]2(C)CCCCC2)c1	34.7%	67.1%	74.3%	39.6%	66.3%	-37% (active)	89.9%	73.9%	102%	95.3%	82.1%	59.7%	75.7%	71.5%	67.9%	43.6%		
COc1cccc(C2C3=C(COC3=O)N(CCO)c3cc4c(cc32)CCC4)c1 (stereo not given)	29.4%	28.1%	20.9%	32.9%	10.3%	8.37% (active)	-46% (active)	2.16% (active)	-43.2% (active)	1.24% (active)	-32.7% (active)	18.8%	9.39% (active)	-9.32% (active)	-20.6% (active)	-42.8% (active)	77.7%	
COc1cc2nc(N3CCC[C@H](NC4=CC(=O)c5ccccc5C4=O)C3)nc(N)c2cc1OC	-20.1% (active)	-50.1% (active)	-57.2% (active)	125%	-88% (active)	-81.6% (active)	-57.7% (active)	-49.1% (active)	29.4%	105%	-96.1% (active)	-45.1% (active)	-77.3% (active)	-85.3% (active)	92.9%	-39.2% (active)	-56.2% (active)	
Cc1nc2cc(Nc3nc(Cl)nc(Nc4ccc(F)cc4)n3)ccc2n1Cc1ccccc1	57.5%	15.3%	81.5%	86.3%	85.8%	83%	94.2%	79.5%	95.6%	90.6%	95.6%	84.8%	61.5%	3.88% (active)	94.5%	69.2%	57%	
OB(O)c1ccccc1	88%	102%	105%	108%	115%	114%	114%	102%	104%	96.2%	109%	108%	111%	108%	109%	107%		
O=C(Nc1nc2ccccc2[nH]1)C(=O)Nc1nc2ccccc2[nH]1	89.6%	90.8%	102%	88.6%	96.3%	81.9%	101%	105%	98.7%	108%	101%	102%	83.9%	103%	107%	101%	95.4%	
O=C1CC(c2ccsc2)c2snc(-c3ccc(Cl)cc3)c2N1 (stereo not given)	20.9%	12.5%	40.8%	47.7%	37.5%	40.7%	-14% (active)	46%	16.8%	32.8%	-20.9% (active)	33.4%	7.59% (active)	21.5%	58.5%	27.6%	30.6%	
NC(=O)c1nc2c([nH]c1=O)CCCC2	100%	96.5%	106%	117%	109%	115%	108%	109%	105%	115%	113%	101%	98.7%	109%		98.8%	92.7%	
CCOC(=O)c1c(-c2cc(OC)c(OC)c(OC)c2)csc1N	27.2%	90.3%	106%	101%	118%	84.3%	96.4%	104%	83.8%	117%	-1.03% (active)	76.6%	78.1%	90.4%		64.2%	94%	
CCCN1CCN(c2ccc3nc(-c4ccc5nc(-c6ccc(C(F)(F)F)cc6)[nH]c5c4)[nH]c3c2)CC1	-35.5% (active)	-29.9% (active)	-38% (active)	-25% (active)	-82.5% (active)	-83.5% (active)	-96.9% (active)	4.6% (active)	74%	73.5%	-89% (active)	-82.6% (active)	-77% (active)	-83.3% (active)	-89.8% (active)	-86.4% (active)	48%	
Cc1ccc(S(=O)(=O)N2CCc3ccc(O)c4c3C2Cc2ccc3c(c2-4)OCO3)cc1 (stereo not given)	14.8%	27.4%	31.1%	45.8%	45.6%	41.6%	-47.7% (active)	47.5%	9.54% (active)			37.2%	20.6%	13%	-25.8% (active)	12.5%	46%	
COc1cccc2c(=O)c3c(sc12)c(NCCN(C)C)nc1ccccc13	-21.2% (active)	-20.1% (active)	25.2%	40.8%	-14.4% (active)	21%	24.9%	13.6%	29.4%	61.3%	-87.1% (active)	-69.5% (active)	0.0828% (active)	11%	12.2%	-76.7% (active)	61.3%	
O=C1/C(=C/c2ccc([N+](=O)[O-])cc2)Oc2ccc(O)cc21	43%	34%	90.7%	-9.84% (active)	39.7%	18%	16.7%	97.2%	89%	96.5%	95%	25.9%	3.33% (active)	9.15% (active)	46%	102%		
CCCCC/C=C\C/C=C/CCCCCCCCNC(=O)Nc1ccc([N+](=O)[O-])cc1	34.9%	12.8%	52.9%	113%	93%	46.3%	21.3%	88.2%		109%	68.3%	31.6%	103%	40%	95.3%	23.9%		
O=C(N/N=C/c1ccc(OC(F)F)c(OC2CCCC2)c1)c1cnn2c1NC(c1ccccc1)C2 (stereo not given)	37.4%	73.9%	90.4%	93.7%	61.3%	83.4%	78.9%	69.2%		73.4%	18%	78.4%	69.2%	67.4%	111%	54.8%		
COc1ccc(/C=N/OCC(O)CN2CCC(O)CC2)cc1OC1CCCC1 (stereo not given)	112%	110%	109%	101%	100%	107%	114%	108%	104%	88.7%	102%	104%	94.7%	89.6%	101%	109%		
Cc1ccccc1-c1cc(-c2ccc(Br)s2)[nH]c(=O)c1C#N	100%	102%	105%	104%	108%	96.5%	113%	96%	98.5%	105%	103%	108%	92.3%	93.3%	104%	105%		
CCCCOC(=O)C1OC(Oc2ccc3c(C)cc(=O)oc3c2)[C@@H](OC(C)=O)C(OC(C)=O)C1OC(C)=O (stereo not given in full)	88.1%	97.9%	104%	97.8%	101%	101%	108%	101%	99.9%	103%	101%	102%	91.5%	88.1%	109%	99.4%		
O=C1Nc2ccc(Cl)cc2/C1=N/N=C(c1ccccc1)c1ccccc1	101%	92.9%	96%	96.2%	85.8%	77.4%	105%	97.3%		100%	99.8%	94.1%	100%	97.9%	102%	93.4%		
COc1cc(/C=N/NC(=O)c2cnn3c2NC(c2ccccc2)C3)cc(OC)c1OC (stereo not given)	47.6%	96.7%	90.7%	87.2%	82.5%	54.7%	10.4%	65.2%	82.9%	60.2%	-15.9% (active)	32.8%	34.9%	35%	91.2%	30.6%		
CCCCCCCC/C=C\CCCCCCCCOc1cccc(CC(=O)NCC[N+]2(C)CCCC2)c1	43.1%	77.3%	85.5%	53.8%	77.1%	-15.7% (active)	96.2%	77.5%	108%	115%		77.9%	73.4%	76.2%	75.9%	69.2%		
CCCCCCCC/C=C\CCCCCCCCOc1cccc(CC(=O)NCC[N+](C)(C)C)c1	59%	61.9%	85.9%	51.8%	88.6%	3.34% (active)	99.4%	78.4%	103%	74.4%		96.5%	90.8%	75.2%	66.1%	57.8%		
Cc1cc(C)c(S(=O)O)c(C)c1	102%	102%	115%	114%	111%	129%	120%	104%	97%	104%	103%	103%	109%	109%	110%	112%		
COc1ccc(/C=N/NC(=O)c2cnn3c2NC(c2ccccc2)C3)cc1OC1CCCC1 (stereo not given)	47.2%	79%	85%	101%	76.5%	101%	106%	88%	92.7%	93.3%		97.5%	86.2%	82%	110%	81.3%		
Cc1ccc(NS(=O)(=O)c2ccc(-c3cnc(C4CC4)o3)cc2)cc1	33.8%	37.6%	49.3%	48.8%	59%	39.8%	-2% (active)	-2.93% (active)	8.09% (active)	40.4%	-3.14% (active)	12.4%	15.6%	11.8%	69.2%	20.5%		
O=S(=O)(Nc1ccccc1Cl)c1ccc(-c2cnc(C3CC3)o2)cc1	41.5%	27.9%	33.8%	38.3%	50%	33.1%	-32.1% (active)			49.5%		26.2%	15.7%	22.3%	39.9%	20.5%		
CC1=C(C/C=C(\C)CCC[C@H](C)CCC[C@H](C)CCCC(C)C)C(=O)c2ccccc2C1=O	94.9%	106%	100%	105%		111%	119%	105%	111%	96.7%	108%	104%	108%	98.8%	108%	105%	110%	103%
